Drawing on PubChem BioAssay AID620 (Sanford-Burnham Center for Chemical Genomics, 2007), this text covers cytotoxicity for 97 compounds.

Among all 87,000 compounds or so, about 360 (0.41%) were called active. Only a selection was taken, and actives are over-represented in it overall. Values without a mark were called inactive. No stated cut-off is given here; in the data, active means cytotoxicity above about 50%; inactive means the rest.

A short description of this test: HT1080 cell viability loss – fluorescence readout (AID 620).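 Further: cells exposed to compound overnight then 4 h with Alamar Blue; 0% = vehicle DMSO and 100% = killing control.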 The settings on record: at 10 µM, active compounds read high.
Turning to `CCOC(=O)C(C)Oc1cccc2c(=O)n(CC(=O)N3CCc4ccccc43)ccc12` (configuration not stated), the cytotoxicity was 4.2%.
The figure for `CCCCN(C)Cc1c(O)ccc2c(-c3ccccc3)cc(=O)oc12` is 11.9%.
Turning to `COCCn1c(SCC#N)nnc1-c1ccccc1`, the cytotoxicity is 22.4%.
As to `O=C(CCCN1C(=O)c2ccccc2C1=O)Nc1ccc(S(=O)(=O)N2CCOCC2)cc1`, the cytotoxicity was 14.1%.
Regarding `COc1cc(OC)cc(C(=O)Nc2nc3ccccc3[nH]2)c1`, the cytotoxicity is -1.1%.
Consider `C(=C\c1ccccc1)/CSc1nnc(-c2ccccc2)n1Cc1ccco1`, for which the cytotoxicity is 53.5% (active).
The figure for `Cc1ccc(C2C(C#N)=C(N)Oc3n[nH]c(C)c32)cc1` (configuration not stated) is 1.3%; for `CCOC(=O)c1[nH]c(C)c(C(=O)N2CCc3ccccc32)c1C` it is 57.9% (active).
Take `CNC(=O)[C@@]1(Cc2ccccc2)C=C[C@@H](C)N1C(=O)OC`: the cytotoxicity is -24.6%.
Turning to `N#CC1=C(N)Oc2c(ccc3ccccc23)C1c1cccs1` (configuration not stated), the cytotoxicity was 65.3% (active).
`CCOC(=O)c1cc(-c2ccc(C)o2)nn1CCC#N`: the cytotoxicity is 0.3%.
The figure for `COc1ccc2nc(NCc3ccccc3)[nH]c2c1` is 24.9%; for `N#CC1=C(N)Oc2cc3ccccc3cc2C1c1cccs1` (configuration not stated) it is -2.7%; for `COC(=O)c1ccc(NC(=O)CSc2nncn2C)cc1` it is 3.9%.
The figure for `Cc1ccc2c(c1)c1c3n2CCN(C(=O)C2CC2)C3CCC1` (configuration not stated) is -15.3%.
The figure for `COC(=O)c1ccccc1NC(=O)CSc1nc(-c2ccco2)cc(C(F)(F)F)n1` is 52.3% (active).
As for `COc1cccc(Oc2cn[nH]c2-c2ccc(OC)cc2O)c1`, the cytotoxicity is 19.1%.
The figure for `CCOc1ccc(N(CC(=O)Nc2ccc(C)cc2)S(=O)(=O)c2c(C)noc2C)cc1` is 3.5%; for `CC(=O)c1ccc(NC(=O)CSc2nc3nc(C)cc(C)n3n2)cc1` it is -1.8%.
As to `Cc1nc2c(cnn2-c2ccccc2Cl)c(=O)n1-c1ccc(N2CCC(C)CC2)cc1`, the cytotoxicity was 0.5%.
As for `O=C(CSc1ncn(-c2ccccc2)n1)c1cccs1`, the cytotoxicity is -3.1%.
`CC(C)Sc1nc(-c2ccccc2)cc(=O)[nH]1`: the cytotoxicity is 16.9%.
Turning to `CCOc1ccc(S(=O)(=O)N2c3ccccc3CC2C)cc1` (configuration not stated), the cytotoxicity was 74.1% (active).
In the case of `O=C(Nc1ccccc1)N1CCCC2CCCCC21` (configuration not stated), the cytotoxicity was 6.5%.
As to `CN(C)CCCNC(=O)CC(c1ccccc1)c1ccccc1O` (configuration not stated), the cytotoxicity was 5.3%.
On to `Cn1c(SCC(=O)NCCNC(=O)CSc2nnc(C(F)(F)F)n2C)nnc1C(F)(F)F`, for which the cytotoxicity was 5.9%.
Take `CCCCCn1c(=O)[nH]c2cc(C(=O)NCCCN3CCCCC3)ccc2c1=O`: the cytotoxicity was -6%.
For `O=C(Nc1ccc(N2CCCC2)c(Cl)c1)c1ccc(Br)o1`, the cytotoxicity is 12.7%.
The figure for `COc1ccccc1NC(=O)N(Cc1ccco1)Cc1cc2ccc(C)c(C)c2[nH]c1=O` is 58.4% (active).
Turning to `O=C(CSc1nnc(COc2ccc(F)cc2)o1)N1c2ccccc2CCc2ccccc21`, the cytotoxicity was -8%.
In the case of `CCC(=O)Nc1ccc(OC)cc1OC`, the cytotoxicity was -3.2%.
With `CCn1ncc(Br)c1C(=O)Nc1ccc(C(=O)OC(C)C)cc1`, the cytotoxicity is -9.8%.
For `Cn1c(=N)n(CC(O)c2ccco2)c2ccccc21` (configuration not stated), the cytotoxicity was -14.7%.
As to `O=C(Nc1ccccn1)C(=O)N1CCCCC1`, the cytotoxicity is 4.7%.
For the compound `COCCCNC(=O)CCCC(=O)NCCCOC`, the cytotoxicity is -2.4%.
With `CN(C)c1ccc(C(=O)c2ccccc2)cc1`, the cytotoxicity was -16.8%.
As for `CC(=O)N1CCc2cc(C(=O)CN3CCCCC3)ccc21`, the cytotoxicity is -6.3%.
For `COc1ccc(NC(=O)Cn2nnc(C(=O)NCc3ccco3)c2N)c(OC)c1`, the cytotoxicity is -0.4%.
On to `O=C1C(=O)c2ccc(-c3ccccc3)cc2-c2ccccc21`, for which the cytotoxicity was 47.5%.
Consider `COC(=O)C1=C(C)Nc2nnnn2C1c1cccnc1` (configuration not stated), for which the cytotoxicity is 10%.
The figure for `O=C(Nc1ccc2nc(-c3ccccc3)[nH]c2c1)c1cccs1` is 56.7% (active); for `O=C(CSc1oc(-c2ccc(F)cc2)nc1S(=O)(=O)c1ccc(F)cc1)NCC1CCCO1` (configuration not stated) it is 4.4%; for `CC(C(=O)OCc1nnc(-c2ccccc2)o1)N1C(=O)c2ccccc2C1=O` (configuration not stated) it is 4.5%.
For the compound `C=C(C)COc1ccc(-c2n[nH]c(C)c2-c2ccc(Br)cc2)c(O)c1`, the cytotoxicity is 50.7% (active).
In the case of `CCOC(=O)c1ccc(N=CC2=C(O)CC(c3ccco3)CC2=O)cc1` (configuration not stated), the cytotoxicity is -1.5%.
With `COc1ccc(Cl)cc1NS(=O)(=O)c1ccc(S(=O)(=O)N2CCCC2)cc1`, the cytotoxicity was -1.1%.
For `COc1ccc2c(c1)sc1nc(-c3ccccc3)cn12`, the cytotoxicity is 75.6% (active).
As to `CC1(C)CC(=O)C=C(NCCN2CCN(C(=O)Nc3ccc(Cl)cc3)CC2)C1`, the cytotoxicity was -6.1%.
Regarding `O=C(CCl)N(c1ccc(Cl)cc1)c1c[nH]c2ccccc12`, the cytotoxicity was 100% (active).
The figure for `COc1cccc(/C(O)=C2\C(=O)C(=O)N(c3ccccn3)C2c2cccc(OC)c2OC)c1` (configuration not stated) is 21.5%.
As to `c1ccc(-c2nc3ccccc3nc2N2CCOCC2)cc1`, the cytotoxicity is 19.1%.
The figure for `Cc1[nH]nc2c1C(C(C)C)C(C#N)=C(N)O2` (configuration not stated) is 11.3%; for `N=c1c(C(=O)NC2CCCC2)cc2c(=O)n3ccccc3nc2n1C1CCCC1` it is 7.6%; for `Cc1nnc2sc(-c3cc4ccccc4o3)nn12` it is 0.8%.
The figure for `O=S(=O)(Nc1ccccn1)c1ccc(Cl)cc1` is -6.1%; for `Fc1ccc2[nH]c3c(N4CCN(c5ccccc5)CC4)ncnc3c2c1` it is -4.2%; for `Cc1ccc(Nc2cc(C)nn2-c2nc(C)cc(=O)[nH]2)cc1` it is 65.9% (active).
For the compound `CCCC12CN3CC(C)(CN(C1)C3c1ccc3c(c1)OCO3)C2=O` (configuration not stated), the cytotoxicity is -1.1%.
The figure for `CCOc1ccc(-c2nnc3n2N=C(c2ccc(OC)cc2)CS3)cc1` is 11.5%; for `Cc1ccccc1-n1c(SCC(=O)N2CCOCC2)nc(O)cc1=O` it is 3.4%; for `COc1cc(CNc2ccc3c(c2)CCC3)cc(OC)c1O` it is -2.4%.
As for `COc1cc(OC)c(NC(=O)CCc2ccccc2)cc1Cl`, the cytotoxicity was -15.4%.
On to `Cc1cc(C(=O)OCC(=O)NCc2ccco2)c(C)n1-c1ccc(F)cc1`, for which the cytotoxicity was 63.7% (active).
As for `O=C(NCc1csc(-c2ccccc2)n1)c1ccco1`, the cytotoxicity is -1.4%.
Regarding `O=C(CSc1nc2ccccc2o1)c1ccccc1`, the cytotoxicity is -3.2%.
For `CCOC(=O)c1csc(NC(=O)C2CCCCC2)n1`, the cytotoxicity was -6.3%.
Regarding `O=C(N/N=C/C(Br)=C\c1ccccc1)c1n[nH]c2c1CCC2`, the cytotoxicity is 66.5% (active).
Regarding `CCc1ccccc1NC(=O)CN(C)Cc1nc(N)nc(Nc2ccccc2C)n1`, the cytotoxicity is -1%.
As for `CNC(=S)NN(c1ccccc1)c1ccccc1`, the cytotoxicity was 30.1%.
As for `COCCCNC(=O)Cn1cc2c(n1)CCC(C)C2` (configuration not stated), the cytotoxicity is -3.5%.
The figure for `Cc1cccc(N2CCN(C(=O)c3ccc(Cl)c(S(=O)(=O)NCc4ccco4)c3)CC2)c1C` is 26.2%; for `CC(=O)c1cccc(OCC(=O)c2cc(C)n(-c3cc(C)on3)c2C)c1` it is 63.5% (active); for `CN(C)CCCNC(CC(=O)Nc1ccc(Cl)cc1)C(=O)O` (configuration not stated) it is -0.1%.
For the compound `CC1=CC(C)(C)N(S(=O)(=O)c2ccc(F)cc2)c2ccc(C)cc21`, the cytotoxicity is 61% (active).
For the compound `CC[C@H]1CN2CCc3cc(OC)c(OC)cc3[C@@H]2C[C@@H]1C[C@H]1NCCc2cc(OC)c(OC)cc21`, the cytotoxicity is 78.8% (active).
For `CCOC(=O)c1[nH]c(C)c(C(=O)Nc2ccc(C)c(C)c2)c1C`, the cytotoxicity is -11.9%.
For `CCCn1c(NCc2ccc(C)o2)nc2ccccc21`, the cytotoxicity is 0.5%.
Take `CN(C)CCNC(=O)c1coc(=O)c(Br)c1`: the cytotoxicity was -5.5%.
The figure for `Cc1ccc(S(=O)(=O)Nc2cccc3ncccc23)s1` is 54.9% (active).
`CCCCCCC(C)n1[nH]c(=O)c2c(C)cc(=O)[nH]c21` (configuration not stated): the cytotoxicity was -5%.
Take `CCOC(=O)c1ccccc1NS(=O)(=O)c1ccccc1`: the cytotoxicity is 37%.
`COc1ccc(N2CCN(Cc3nc4c(c(=O)n(C)c(=O)n4C)n3CCc3ccccc3)CC2)cc1`: the cytotoxicity was 0.1%.
Turning to `Cn1c(SCC(=O)NC2CCCC2)nnc1-c1ccc(S(=O)(=O)N2CCOCC2)cc1`, the cytotoxicity was 4.3%.
On to `CCNC(=O)CSc1nnc(-c2ccc(OC)cc2)n1CC(C)C`, for which the cytotoxicity is -18.3%.
The figure for `COc1ccc(-c2nnc3n2N=C(c2ccccc2)CS3)cc1OC` is -10.6%.
On to `CC1=C/C(=N\OS(=O)(=O)c2ccccc2)C=CC1=O`, for which the cytotoxicity is 35.8%.
`OC(CNCCc1ccccc1)c1ccccc1` (configuration not stated): the cytotoxicity is -2.3%.
Regarding `O=C(c1cccs1)N(Cc1ccco1)Cc1cc2ccccc2[nH]c1=O`, the cytotoxicity was -4.8%.
In the case of `Cn1ncc(N=Cc2ccc([N+](=O)[O-])cc2)c1C(=O)N1CCOCC1`, the cytotoxicity is -3.9%.
For `CNc1nc(-c2ccccn2)nnc1-c1ccccc1`, the cytotoxicity was 10.4%.
Consider `COCCNC(=O)c1cc2c(=O)n3cccc(C)c3nc2n(Cc2ccncc2)c1=N`, for which the cytotoxicity is 17.6%.
The figure for `Clc1ccc2c(c1)C1=C(C(c3ccncc3)O2)C(c2ccc(Br)cc2)n2ncnc2N1` (configuration not stated) is 50.7% (active); for `Cc1ccc(NC(=O)CN2CCCCCC2)c(Br)c1` it is -14.9%; for `O=C(CCl)N(c1ccccc1)c1c[nH]c2ccccc12` it is 71% (active).
Regarding `O=C(Nc1ccc(N2CCOCC2)c(Cl)c1)c1cccc(F)c1`, the cytotoxicity is 22.9%.
Regarding `COCCOC(=O)c1[nH]c2c(c1C)C(=O)CC(c1ccc(F)cc1)C2` (configuration not stated), the cytotoxicity is -9%.
Regarding `O=C(OCn1ncc(Br)c(Br)c1=O)c1ccccc1Cl`, the cytotoxicity was 40%.
